1 sequence from paper PMC7862700, “An all-to-all approach to the identification of sequence-specific readers for epigenetic DNA modifications on cytosine” can be followed below.

Experiment in all cases: DAPPL (digital affinity profiling via proximity ligation, sequencing); 10 mM Tris-HCl pH 7.5, 50 mM NaCl, 1 mM DTT, 4% glycerol, room temperature, 30 min; GST-TFs on glutathione beads, 16-mer random dsDNA library, 0.1% formaldehyde crosslink after washing; high values mean tight binding
The target of one experiment is T1, FEV (Homo sapiens, UniProt Q99581 1-238).
T1 sequence: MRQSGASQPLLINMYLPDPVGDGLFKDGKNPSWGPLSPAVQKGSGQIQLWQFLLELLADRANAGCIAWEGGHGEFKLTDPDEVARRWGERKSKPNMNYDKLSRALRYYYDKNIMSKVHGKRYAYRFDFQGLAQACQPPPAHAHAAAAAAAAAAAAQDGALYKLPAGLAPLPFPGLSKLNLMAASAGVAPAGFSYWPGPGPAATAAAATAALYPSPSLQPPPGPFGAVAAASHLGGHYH
To be noted: protein: recombinant; tags: N-terminal GST; dsDNA, one strand shown. Summed up: (§1)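 Human transcription factors carrying a GST fusion were produced in yeast, bound to glutathione beads, tagged with DNA barcodes and pooled together with a tag-only sample. Each pool was held with 200 nmole of a random double-stranded 16-mer DNA library in Tris/NaCl/DTT/glycerol buffer for 30 min at room temperature, then washed, crosslinked in 0.1% formaldehyde, proximity-ligated with BsaI/T4 ligase (1 h, 37 °C), PCR-amplified and sequenced on an Illumina NextSeq500. Binding signal is the read frequency of each hexamer for a given factor divided by its frequency in the tag-only sample.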

In a further experiment the target is ETV5 (Homo sapiens, UniProt P41161 1-510). Conditions: protein: recombinant; tags: N-terminal GST; dsDNA, one strand shown. The method, boiled down: as §1
The next experiment deals with HSF1 (Homo sapiens, UniProt Q00613 1-529). Conditions: protein: recombinant; tags: N-terminal GST; chain copies: 3; dsDNA, one strand shown. Summed up:
as §1

The next experiment has as its target T2, SPIC (Homo sapiens, UniProt Q8N5J4 1-248).
T2 sequence: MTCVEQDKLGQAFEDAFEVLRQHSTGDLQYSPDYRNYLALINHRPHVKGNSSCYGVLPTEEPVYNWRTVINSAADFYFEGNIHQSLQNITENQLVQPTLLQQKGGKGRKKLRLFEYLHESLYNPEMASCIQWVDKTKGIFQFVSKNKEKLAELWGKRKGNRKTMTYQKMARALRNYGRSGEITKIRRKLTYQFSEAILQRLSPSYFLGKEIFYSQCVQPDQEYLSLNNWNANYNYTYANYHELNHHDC
Conditions: protein: recombinant; tags: N-terminal GST; dsDNA, one strand shown. Summed up:
as §1

For the next experiment, the target named is ELF4 (Homo sapiens, UniProt Q99607 1-663). To be noted: protein: recombinant; tags: N-terminal GST; dsDNA, one strand shown. The method, boiled down: as §1
The target of a further experiment is T3, ELK4 (Homo sapiens, UniProt P28324-2 1-405).
T3 sequence: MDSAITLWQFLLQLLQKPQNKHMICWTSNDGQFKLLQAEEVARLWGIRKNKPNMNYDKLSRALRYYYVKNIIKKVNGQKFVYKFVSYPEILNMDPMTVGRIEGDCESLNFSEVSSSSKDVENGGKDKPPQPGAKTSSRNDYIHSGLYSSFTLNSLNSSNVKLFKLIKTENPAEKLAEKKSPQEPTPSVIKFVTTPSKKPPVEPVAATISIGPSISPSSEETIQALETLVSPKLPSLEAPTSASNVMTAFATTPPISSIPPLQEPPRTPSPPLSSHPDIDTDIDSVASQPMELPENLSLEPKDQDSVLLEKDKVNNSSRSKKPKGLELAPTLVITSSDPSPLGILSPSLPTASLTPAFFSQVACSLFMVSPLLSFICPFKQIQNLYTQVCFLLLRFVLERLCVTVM
To be noted: protein: recombinant; tags: N-terminal GST; dsDNA, one strand shown. Summed up:
as §1

A further experiment deals with T4, ETV2 (Homo sapiens, UniProt O00321 1-342).
T4 sequence: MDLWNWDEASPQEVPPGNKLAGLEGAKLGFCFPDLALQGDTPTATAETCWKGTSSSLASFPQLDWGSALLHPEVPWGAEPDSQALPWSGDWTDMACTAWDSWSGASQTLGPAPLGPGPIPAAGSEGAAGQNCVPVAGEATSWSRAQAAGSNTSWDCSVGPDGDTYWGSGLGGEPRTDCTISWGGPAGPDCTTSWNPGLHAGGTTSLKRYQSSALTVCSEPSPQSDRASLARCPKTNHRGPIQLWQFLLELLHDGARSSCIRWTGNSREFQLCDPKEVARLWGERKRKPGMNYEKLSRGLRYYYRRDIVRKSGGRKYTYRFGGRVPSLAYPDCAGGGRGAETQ
Conditions: protein: recombinant; tags: N-terminal GST; dsDNA, one strand shown. The method, boiled down:
as §1

The target of the next experiment is T5, ELF3 (Homo sapiens, UniProt P78545 1-371).
T5 sequence: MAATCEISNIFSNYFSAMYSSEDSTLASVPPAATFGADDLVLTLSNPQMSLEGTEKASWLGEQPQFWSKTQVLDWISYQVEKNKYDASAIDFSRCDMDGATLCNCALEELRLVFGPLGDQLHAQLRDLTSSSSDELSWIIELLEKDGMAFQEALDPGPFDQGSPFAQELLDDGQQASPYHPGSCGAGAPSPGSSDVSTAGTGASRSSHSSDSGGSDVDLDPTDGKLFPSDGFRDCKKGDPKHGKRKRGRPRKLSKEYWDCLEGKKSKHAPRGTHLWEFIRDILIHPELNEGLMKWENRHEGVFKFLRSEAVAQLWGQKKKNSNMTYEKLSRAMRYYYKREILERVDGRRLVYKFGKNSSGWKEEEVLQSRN
Conditions: protein: recombinant; tags: N-terminal GST; dsDNA, one strand shown. Summed up:
as §1

In another experiment the target is CRX (Homo sapiens, UniProt O43186 1-299). To be noted: protein: recombinant; tags: N-terminal GST; dsDNA, one strand shown. The method, boiled down:
as §1

For another experiment, the target named is ETV1 (Homo sapiens, UniProt P50549 1-477). Conditions: protein: recombinant; tags: N-terminal GST; dsDNA, one strand shown. The method, boiled down: as §1
A further experiment addresses T6, ERF (Homo sapiens, UniProt P50548 1-548).
T6 sequence: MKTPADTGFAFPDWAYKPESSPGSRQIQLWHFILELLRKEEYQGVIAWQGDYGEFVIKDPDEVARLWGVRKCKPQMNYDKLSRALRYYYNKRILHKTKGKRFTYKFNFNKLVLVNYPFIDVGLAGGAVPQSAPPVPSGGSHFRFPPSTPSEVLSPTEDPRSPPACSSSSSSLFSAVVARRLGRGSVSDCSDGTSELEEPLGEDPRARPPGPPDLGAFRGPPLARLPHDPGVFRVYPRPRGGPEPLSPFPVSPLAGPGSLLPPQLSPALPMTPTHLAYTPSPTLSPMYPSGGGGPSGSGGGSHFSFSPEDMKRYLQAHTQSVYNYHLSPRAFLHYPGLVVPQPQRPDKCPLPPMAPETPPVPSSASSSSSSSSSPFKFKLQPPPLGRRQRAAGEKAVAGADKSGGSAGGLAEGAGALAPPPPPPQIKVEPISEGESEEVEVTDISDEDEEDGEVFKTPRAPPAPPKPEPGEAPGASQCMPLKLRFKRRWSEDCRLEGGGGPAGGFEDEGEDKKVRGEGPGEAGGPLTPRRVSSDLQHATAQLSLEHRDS
To be noted: protein: recombinant; tags: N-terminal GST; dsDNA, one strand shown. Summed up: as §1

In another experiment the target is T7, ETV3L (Homo sapiens, UniProt Q6ZN32 1-361).
T7 sequence: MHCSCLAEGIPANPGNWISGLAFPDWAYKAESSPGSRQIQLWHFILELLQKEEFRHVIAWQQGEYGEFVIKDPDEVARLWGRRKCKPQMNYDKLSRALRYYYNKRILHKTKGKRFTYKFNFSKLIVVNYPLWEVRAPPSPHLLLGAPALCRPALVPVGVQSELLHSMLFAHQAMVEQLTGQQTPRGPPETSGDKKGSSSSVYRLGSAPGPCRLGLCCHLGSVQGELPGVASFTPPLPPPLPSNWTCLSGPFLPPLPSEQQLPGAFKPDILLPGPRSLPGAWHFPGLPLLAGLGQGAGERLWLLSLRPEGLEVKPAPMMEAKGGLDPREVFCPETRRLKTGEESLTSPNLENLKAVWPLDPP
To be noted: protein: recombinant; tags: N-terminal GST; dsDNA, one strand shown. Summed up:
as §1

For a further experiment, the target named is T8, ETS2 (Homo sapiens, UniProt P15036 1-469).
T8 sequence: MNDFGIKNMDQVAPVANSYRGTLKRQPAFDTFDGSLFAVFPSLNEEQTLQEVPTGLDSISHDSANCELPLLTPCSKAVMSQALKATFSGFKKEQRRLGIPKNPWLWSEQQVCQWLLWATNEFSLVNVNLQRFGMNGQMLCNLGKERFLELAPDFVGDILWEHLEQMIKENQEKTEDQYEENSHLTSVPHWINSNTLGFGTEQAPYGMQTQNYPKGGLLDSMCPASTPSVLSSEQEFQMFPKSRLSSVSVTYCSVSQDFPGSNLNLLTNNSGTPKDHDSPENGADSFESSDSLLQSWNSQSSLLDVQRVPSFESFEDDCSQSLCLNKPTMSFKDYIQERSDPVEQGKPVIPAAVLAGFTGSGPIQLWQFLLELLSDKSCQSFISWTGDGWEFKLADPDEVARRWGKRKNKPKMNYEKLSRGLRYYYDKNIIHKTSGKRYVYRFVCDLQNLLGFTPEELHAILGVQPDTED
Conditions: protein: recombinant; tags: N-terminal GST; dsDNA, one strand shown. The method, boiled down: as §1

A further experiment concerns the target T9, SPDEF (Homo sapiens, UniProt O95238 1-335).
T9 sequence: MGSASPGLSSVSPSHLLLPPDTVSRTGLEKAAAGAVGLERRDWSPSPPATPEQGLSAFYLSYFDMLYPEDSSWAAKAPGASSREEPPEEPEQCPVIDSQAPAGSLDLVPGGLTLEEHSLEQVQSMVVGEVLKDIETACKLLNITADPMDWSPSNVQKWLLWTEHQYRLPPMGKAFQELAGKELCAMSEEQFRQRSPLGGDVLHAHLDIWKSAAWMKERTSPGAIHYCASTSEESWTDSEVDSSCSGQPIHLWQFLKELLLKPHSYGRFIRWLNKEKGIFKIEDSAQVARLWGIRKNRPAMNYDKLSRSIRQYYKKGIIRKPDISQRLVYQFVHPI
To be noted: protein: recombinant; tags: N-terminal GST; dsDNA, one strand shown. Summed up: as §1

The next experiment has as its target T10, ETV7 (Homo sapiens, UniProt Q9Y603 1-341).
T10 sequence: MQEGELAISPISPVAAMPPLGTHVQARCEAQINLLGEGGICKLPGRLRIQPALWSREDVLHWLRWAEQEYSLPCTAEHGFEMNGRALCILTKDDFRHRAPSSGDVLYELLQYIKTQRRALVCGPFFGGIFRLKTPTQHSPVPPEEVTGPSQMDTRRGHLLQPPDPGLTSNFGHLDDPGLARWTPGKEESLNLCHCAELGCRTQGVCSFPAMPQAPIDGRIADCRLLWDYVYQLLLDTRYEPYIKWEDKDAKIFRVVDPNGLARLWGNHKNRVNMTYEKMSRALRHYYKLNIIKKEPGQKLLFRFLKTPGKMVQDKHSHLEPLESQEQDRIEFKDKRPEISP
Conditions: protein: recombinant; tags: N-terminal GST; dsDNA, one strand shown. The method, boiled down:
as §1

The next experiment addresses T11, ELF5 (Homo sapiens, UniProt Q9UKW6-2 1-255).
T11 sequence: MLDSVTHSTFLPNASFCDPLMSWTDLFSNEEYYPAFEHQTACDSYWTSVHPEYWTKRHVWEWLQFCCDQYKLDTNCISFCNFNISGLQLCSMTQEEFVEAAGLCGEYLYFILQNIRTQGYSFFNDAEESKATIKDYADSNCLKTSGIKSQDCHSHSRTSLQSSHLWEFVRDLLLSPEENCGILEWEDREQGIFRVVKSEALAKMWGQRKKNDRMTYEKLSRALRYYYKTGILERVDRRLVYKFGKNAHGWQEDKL
To be noted: protein: recombinant; tags: N-terminal GST; dsDNA, one strand shown. The method, boiled down: as §1

The target in another experiment is T12, ETV3 (Homo sapiens, UniProt P41162-2 1-143).
T12 sequence: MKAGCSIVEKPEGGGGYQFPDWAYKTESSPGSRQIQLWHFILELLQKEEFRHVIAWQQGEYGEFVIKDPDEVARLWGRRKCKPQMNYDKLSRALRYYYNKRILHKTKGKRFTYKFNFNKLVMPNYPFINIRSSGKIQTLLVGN
To be noted: protein: recombinant; tags: N-terminal GST; dsDNA, one strand shown. The method, boiled down: as §1

The target in the next experiment is ETV6 (Homo sapiens, UniProt P41212 1-452). To be noted: protein: recombinant; tags: N-terminal GST; dsDNA, one strand shown. Summed up:
as §1

Chain of HSF1 (Q00613 whole entry): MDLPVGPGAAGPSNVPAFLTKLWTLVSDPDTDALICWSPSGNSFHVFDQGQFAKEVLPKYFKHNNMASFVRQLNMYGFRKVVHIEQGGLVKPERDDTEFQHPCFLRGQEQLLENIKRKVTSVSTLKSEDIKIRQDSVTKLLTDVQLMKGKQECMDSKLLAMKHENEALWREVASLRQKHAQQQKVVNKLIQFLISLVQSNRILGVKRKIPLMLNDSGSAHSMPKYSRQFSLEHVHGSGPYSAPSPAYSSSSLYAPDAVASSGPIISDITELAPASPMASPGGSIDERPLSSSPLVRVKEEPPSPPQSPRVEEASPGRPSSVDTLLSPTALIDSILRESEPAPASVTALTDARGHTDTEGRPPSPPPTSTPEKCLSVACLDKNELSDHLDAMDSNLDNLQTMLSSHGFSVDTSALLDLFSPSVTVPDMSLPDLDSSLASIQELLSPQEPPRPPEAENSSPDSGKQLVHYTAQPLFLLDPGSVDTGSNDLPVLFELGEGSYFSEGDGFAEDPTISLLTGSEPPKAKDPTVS
Chain of ETV5 (P41161 whole entry): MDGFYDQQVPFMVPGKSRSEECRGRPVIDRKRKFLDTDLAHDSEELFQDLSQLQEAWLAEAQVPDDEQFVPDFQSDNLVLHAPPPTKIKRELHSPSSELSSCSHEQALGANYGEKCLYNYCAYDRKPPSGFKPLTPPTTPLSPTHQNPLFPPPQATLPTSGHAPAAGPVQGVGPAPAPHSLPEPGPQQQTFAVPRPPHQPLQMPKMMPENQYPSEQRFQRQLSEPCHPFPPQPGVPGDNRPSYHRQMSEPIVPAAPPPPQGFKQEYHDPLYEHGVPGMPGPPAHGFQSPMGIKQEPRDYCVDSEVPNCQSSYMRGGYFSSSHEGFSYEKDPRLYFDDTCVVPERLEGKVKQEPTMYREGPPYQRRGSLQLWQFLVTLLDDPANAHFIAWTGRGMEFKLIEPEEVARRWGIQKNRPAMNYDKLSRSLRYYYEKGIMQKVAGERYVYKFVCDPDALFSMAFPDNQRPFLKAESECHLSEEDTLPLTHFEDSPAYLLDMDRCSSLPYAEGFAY
Chain of ELF4 (Q99607 whole entry): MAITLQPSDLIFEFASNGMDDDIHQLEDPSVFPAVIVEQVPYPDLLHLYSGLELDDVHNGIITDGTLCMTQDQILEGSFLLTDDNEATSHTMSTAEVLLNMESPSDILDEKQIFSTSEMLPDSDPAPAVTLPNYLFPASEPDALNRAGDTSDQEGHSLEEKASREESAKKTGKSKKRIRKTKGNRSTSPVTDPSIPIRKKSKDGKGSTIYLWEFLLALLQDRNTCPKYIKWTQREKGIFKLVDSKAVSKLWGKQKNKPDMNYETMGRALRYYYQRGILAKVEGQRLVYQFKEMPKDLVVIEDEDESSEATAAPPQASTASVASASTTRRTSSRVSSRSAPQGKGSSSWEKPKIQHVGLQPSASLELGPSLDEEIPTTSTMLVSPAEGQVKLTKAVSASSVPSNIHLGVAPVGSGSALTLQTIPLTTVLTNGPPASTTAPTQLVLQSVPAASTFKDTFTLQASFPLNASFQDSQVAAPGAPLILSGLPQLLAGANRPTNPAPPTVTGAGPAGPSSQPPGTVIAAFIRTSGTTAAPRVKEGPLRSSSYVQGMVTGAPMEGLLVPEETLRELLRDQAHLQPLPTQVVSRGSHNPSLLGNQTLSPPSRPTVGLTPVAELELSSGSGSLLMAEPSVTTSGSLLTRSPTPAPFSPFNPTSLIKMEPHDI
Chain of CRX (O43186 whole entry): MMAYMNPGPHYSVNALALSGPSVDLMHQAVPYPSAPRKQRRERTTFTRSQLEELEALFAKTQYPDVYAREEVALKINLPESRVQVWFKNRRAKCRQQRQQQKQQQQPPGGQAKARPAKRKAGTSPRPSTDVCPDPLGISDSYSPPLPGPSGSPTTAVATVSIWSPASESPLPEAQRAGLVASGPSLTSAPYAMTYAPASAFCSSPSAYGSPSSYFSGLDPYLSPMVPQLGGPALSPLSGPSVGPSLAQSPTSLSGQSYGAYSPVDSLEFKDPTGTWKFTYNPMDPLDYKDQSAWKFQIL
Chain of ETV1 (P50549 whole entry): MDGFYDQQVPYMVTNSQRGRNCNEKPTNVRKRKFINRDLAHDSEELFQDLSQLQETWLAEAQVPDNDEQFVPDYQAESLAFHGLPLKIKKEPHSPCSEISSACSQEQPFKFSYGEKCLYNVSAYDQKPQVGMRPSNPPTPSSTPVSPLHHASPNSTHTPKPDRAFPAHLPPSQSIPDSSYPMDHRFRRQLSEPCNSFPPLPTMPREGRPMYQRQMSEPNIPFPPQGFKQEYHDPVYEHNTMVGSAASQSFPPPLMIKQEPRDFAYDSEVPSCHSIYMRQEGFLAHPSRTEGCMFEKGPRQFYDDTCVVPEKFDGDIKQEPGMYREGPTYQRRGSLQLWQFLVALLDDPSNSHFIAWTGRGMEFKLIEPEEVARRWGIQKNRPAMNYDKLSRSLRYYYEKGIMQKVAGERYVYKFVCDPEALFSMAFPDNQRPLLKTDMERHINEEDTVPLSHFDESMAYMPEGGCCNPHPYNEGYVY
Chain of ETV6 (P41212 whole entry): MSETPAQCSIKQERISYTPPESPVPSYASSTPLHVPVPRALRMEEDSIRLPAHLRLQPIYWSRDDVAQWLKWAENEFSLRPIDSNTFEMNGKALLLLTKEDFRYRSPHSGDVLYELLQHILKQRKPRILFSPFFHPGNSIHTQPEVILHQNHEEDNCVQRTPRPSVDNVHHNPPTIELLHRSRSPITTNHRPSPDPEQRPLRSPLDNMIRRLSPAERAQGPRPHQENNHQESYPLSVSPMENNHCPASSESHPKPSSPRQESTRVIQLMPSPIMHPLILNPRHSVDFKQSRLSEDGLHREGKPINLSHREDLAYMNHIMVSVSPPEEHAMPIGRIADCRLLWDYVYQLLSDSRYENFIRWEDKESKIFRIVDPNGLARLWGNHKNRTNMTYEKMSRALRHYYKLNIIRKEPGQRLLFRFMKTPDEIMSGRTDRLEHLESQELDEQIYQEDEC

In the case of ATCAAC, the binding signal was 1.13 fold enrichment (6-mer frequency, TF over GST control) with FEV; 1.04 fold enrichment (6-mer frequency, TF over GST control) with ETV5; 1.02 fold enrichment (6-mer frequency, TF over GST control) with HSF1; 1.03 fold enrichment (6-mer frequency, TF over GST control) with SPIC; 1.09 fold enrichment (6-mer frequency, TF over GST control) in the experiment with ELF4; 1.14 fold enrichment (6-mer frequency, TF over GST control) with ELK4. In addition, the binding signal in the experiment with ETV2 was 1.18 fold enrichment (6-mer frequency, TF over GST control); with ELF3, 1.08 fold enrichment (6-mer frequency, TF over GST control); with CRX, 1.25 fold enrichment (6-mer frequency, TF over GST control); with ETV1 it was 1.1 fold enrichment (6-mer frequency, TF over GST control); with ERF, 1.15 fold enrichment (6-mer frequency, TF over GST control); with ETV3L, 1.23 fold enrichment (6-mer frequency, TF over GST control). The binding signal is 1.18 fold enrichment (6-mer frequency, TF over GST control) with ETS2; 1.06 fold enrichment (6-mer frequency, TF over GST control) with SPDEF; 1.02 fold enrichment (6-mer frequency, TF over GST control) with ETV7; 1.02 fold enrichment (6-mer frequency, TF over GST control) with ELF5; 1.12 fold enrichment (6-mer frequency, TF over GST control) in the experiment with ETV3; 1.1 fold enrichment (6-mer frequency, TF over GST control) with ETV6.
